Structures are written as SMILES. Hit rate of the full screen: of about 340,000 compounds, about 2,100 (0.62%) were called active.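 How the source made its calls: active means first-screen hits whose inhibition reached a set limit at any dose in the follow-up dose series; inconclusive means inhibition above the set first-screen limit but never retested; inactive means the rest.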 Not all results are given here. Measured potencies and affinities stand elsewhere.

By inhibition is commonly meant the relative decrease from the control value, in per cent.

The target in the assay is Rac GTPase-activating protein 1 (Homo sapiens) (UniProt Q9H0H5). The assay is described as follows: blockers of MgcRacGAP-driven Rac1 GTP hydrolysis – biochemical, ADP Hunter fluorescence, primary and confirmatory, confirmation (AID 624330).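 Further: fluorescence reports GDP produced by GAP-driven GTP hydrolysis.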 To be noted: MgcRacGAP-stimulated Rac1 GTP hydrolysis, at 30 µM, active compounds read high, GST-tagged Rac1 F28L mutant substrate.
Rac GTPase-activating protein 1 (Homo sapiens), sequence (Q9H0H5 whole entry, looked up): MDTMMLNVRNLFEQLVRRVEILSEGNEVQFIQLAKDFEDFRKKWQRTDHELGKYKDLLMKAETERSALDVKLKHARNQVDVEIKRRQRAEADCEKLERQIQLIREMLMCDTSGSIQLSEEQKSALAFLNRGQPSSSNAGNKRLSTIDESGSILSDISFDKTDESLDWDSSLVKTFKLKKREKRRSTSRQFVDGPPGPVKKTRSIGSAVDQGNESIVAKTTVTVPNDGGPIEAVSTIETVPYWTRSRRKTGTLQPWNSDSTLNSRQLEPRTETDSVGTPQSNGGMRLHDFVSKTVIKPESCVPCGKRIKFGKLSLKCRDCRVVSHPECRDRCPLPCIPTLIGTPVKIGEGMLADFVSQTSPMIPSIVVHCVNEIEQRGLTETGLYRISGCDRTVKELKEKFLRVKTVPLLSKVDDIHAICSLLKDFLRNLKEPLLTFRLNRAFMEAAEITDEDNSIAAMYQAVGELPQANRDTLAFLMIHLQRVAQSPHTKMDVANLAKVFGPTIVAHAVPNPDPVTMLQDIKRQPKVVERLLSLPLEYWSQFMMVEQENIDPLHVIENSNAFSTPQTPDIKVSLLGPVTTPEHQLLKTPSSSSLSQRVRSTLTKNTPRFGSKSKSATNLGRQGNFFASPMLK
Regarding `CC1CCN(S(=O)(=O)c2ccc3ccccc3c2)CC1`, the inhibition is 1.45% (inactive). The result for `CC1CCN(S(=O)(=O)c2ccc3[nH]c(=O)[nH]c3c2)CC1` reads 6.82% (inactive); that for `Cc1ccc2c(c1)N(C(C)C(=O)NCc1ccc3c(c1)OCO3)C(=O)CO2` (stereo unspecified), 11.4% (inactive). Regarding `Cc1ccc(C(=O)COC(=O)c2nc3nccc(C)n3n2)c(C)c1`, the inhibition was 5.3% (inactive). For `NC(=O)c1cc2ccncc2c2ccccc12` the value was 8.91% (inactive); for `CC1CC2(CCCCC2)Nc2ccc3ccccc3c21` (stereo unspecified), 12.5% (inactive); for `CC1NC(C)(C)Cc2c1ccc1ccccc21` (stereo unspecified), 2.36% (inactive). For `Cc1cccc(OCC(=O)NNC(=O)C2CCN(c3ncnc4sc(C)c(C)c34)CC2)c1` the value was 12.2% (inactive); for `COc1ccc(Nc2nc(OC)nc(OC)n2)cc1`, 14.1% (inactive). For `CNc1nc(Nc2ccc(C(C)=O)cc2)nc(OC(C(F)(F)F)C(F)(F)F)n1` the value was 8.39% (inactive); for `CCCC(C)NC(=O)CN1C(=O)c2cccc3cccc1c23` (stereo unspecified), 7.54% (inactive); for `Cc1ccc(CN(C)CCc2ccccn2)cc1`, 13% (inactive). For `COc1ccc(CN(C)Cc2ccccc2)c(OC)c1OC`, the inhibition was 4.85% (inactive). For `CN(CCc1ccccn1)Cc1ccc(Cl)c(Cl)c1` the value was 27.1% (inactive); for `CN(CCc1ccccn1)Cc1ccc(Cl)cc1Cl`, 19.1% (inactive). For `CCc1ccc(CN(C)CCc2ccccn2)cc1` the value was 13.2% (inactive); for `COc1ccc(CCN(C)Cc2ccc(OC)c(OCc3ccccc3)c2)cc1OC`, 18.3% (inactive); for `Cc1cccc(CN(C)CCc2ccccn2)c1`, 9.5% (inactive). The result for `CN(CCc1ccccn1)Cc1ccc(Cl)cc1` reads 24% (inactive); that for `CC(C)=CCCC(C)=CCN1C(=O)CN(C)C1=O`, 4.98% (inactive); that for `CC(=O)c1cccc(NC(=O)C(C)OC(=O)CCC2CCCCC2)c1` (stereo unspecified), 1.73% (inactive). For the molecule `O=[N+]([O-])c1cccc(/C=N/n2cnnc2)c1O`, the inhibition is 4.49% (inactive). The result for `Cc1onc(-c2ccccc2Cl)c1C(=O)NCCCN1CCOCC1` reads 12% (inactive). With `NS(=O)(=O)c1ccc(N/N=C/c2cn(-c3ccccc3)nc2-c2cccs2)cc1`, the inhibition is 2.12% (inactive). On to `CCN(CCCCCCN)c1ccc2c(=O)[nH][nH]c(=O)c2c1`, for which the inhibition is 3.58% (inactive). The result for `Cc1ccc(-n2ncc3c(NNC(=O)c4ccco4)ncnc32)c(C)c1` reads 7.64% (inactive); that for `CCc1ccc(C2=NN(CCC(=O)NCC3CCCO3)C(=O)CC2)cc1` (stereo unspecified), 11.8% (inactive); that for `CCNC(=S)N(CCc1c(C)[nH]c2ccc(OC)cc12)Cc1cccnc1`, 12.7% (inactive). The result for `O=C(NC1CCCCC1)c1sc(=S)n2c1[nH]c(=O)c1ccccc12` reads 10.6% (inactive); that for `O=C(NCc1ccccc1)c1ccc2c(=O)[nH]c3c(C(=O)NCC4CCCO4)sc(=S)n3c2c1` (stereo unspecified), 16.2% (inactive).

As for `Cc1ccccc1Cn1nc(C)c(NC(=O)c2cc(CC(C)C)on2)c1C`, the inhibition is 9.15% (inactive). For `COc1ccc(NC(=O)c2c(NC(=O)CNCc3ccco3)sc3c2CCC3)cc1`, the inhibition is 15.6% (inactive). The result for `COC(=O)c1c(NC(=O)c2ccco2)sc2c1CCC2` reads 15.8% (inactive).

For `CC(Sc1nncn1C)C(=O)Nc1nnc(C(C)C)s1` (stereo unspecified), the inhibition is -0.22% (inactive).

Take `CC(=O)CSc1nnc(NC(=O)CCc2ccccc2)s1`: the inhibition is 2.89% (inactive).

For the molecule `CCNC(=S)NNC(=O)c1cc(Br)cs1`, the inhibition is 11.2% (inactive). The result for `CCCCn1c(N)c(N(Cc2ccccc2OC)C(=O)C(C)Oc2ccc(F)cc2)c(=O)[nH]c1=O` (stereo unspecified) reads 6.07% (inactive). For the molecule `C=CCSc1nnc(NC(=O)CSc2nc(CCC)cc(=O)[nH]2)s1`, the inhibition is 12.2% (inactive). For `COc1cc(NC(=O)CN2C(=O)NC(C)(CCC(C)C)C2=O)cc(OC)c1` (stereo unspecified), the inhibition was -1.63% (inactive). As for `C=CCOC(=O)Nc1c(C(=O)OC)[nH]c2ccccc12`, the inhibition was 13.1% (inactive).

For the molecule `C=CCOC(=O)Nc1c(C(=O)OC)[nH]c2ccc(Cl)cc12`, the inhibition is 0.34% (inactive). The result for `COC(=O)c1[nH]c2ccccc2c1NC(=O)c1c(F)cccc1F` reads -14.4% (inactive); that for `CCOC(=O)c1[nH]c2ccccc2c1NC(=O)CC`, -0.8% (inactive); that for `CCOC(=O)Nc1c(C(=O)OC)[nH]c2cc(OC)ccc12`, 8.73% (inactive). The result for `CCOC(=O)c1[nH]c2ccccc2c1NC(C)=O` reads 2.46% (inactive); that for `COC(=O)c1[nH]c2cc(OC)c(OC)cc2c1NC(=O)c1cccc(OC)c1`, 10.8% (inactive); that for `COC(=O)c1[nH]c2ccc(C)cc2c1NC(=O)Oc1ccccc1`, 84.7% (inactive).

Consider `N#Cc1c(/N=C/c2cc(Br)cs2)sc2c1CCC2`, for which the inhibition is 14.5% (inactive).

On to `NC(=O)C[C@@H]1NC(=O)[C@H](CCC(=O)O)NC(=O)c2cc([N+](=O)[O-])cc(I)c2OCC[C@@H](C(N)=O)NC1=O`, for which the inhibition was 6.13% (inactive). The result for `CC1CCN(C(=O)CSc2nnc(-c3cccnc3)o2)CC1` reads 7.43% (inactive); that for `Cc1cc(C)nc(NC(=NCCc2c[nH]c3ccccc23)NC(=O)Nc2cccc([N+](=O)[O-])c2)n1`, 8.14% (inactive).

For `Cc1ccc(-c2[nH]ncc2/C=C(\C#N)C(=O)NC2CCCCC2)cc1`, the inhibition was 6.42% (inactive). Take `Cc1cc(C)c(C(=O)N2CCCC(C(=O)c3cc(F)ccc3F)C2)o1` (stereo unspecified): the inhibition is 5.58% (inactive).

In the case of `CCOC(=O)c1[nH]c2ccc(OC)cc2c1NC(=O)c1cccc(OC)c1`, the inhibition was 5.01% (inactive). The result for `CCOC(=O)c1[nH]c2ccc(F)cc2c1NC(=O)c1ccccc1C(=O)O` reads 66% (inactive); that for `CCc1ccc(CN(C)C(=O)c2cc(COc3ccc(OC)cc3Cl)on2)nc1`, 10.7% (inactive); that for `c1ccc2nc(-c3nccs3)ccc2c1`, 1.49% (inactive). Turning to `Oc1ccc(-c2nccc(-c3cccs3)n2)cc1`, the inhibition is 9.71% (inactive). The result for `COc1cc(CCCN2CCNC[C@@H]2C(C)O)cc(OC)c1OC` (stereo partly specified) reads 3.02% (inactive); that for `COc1ccc(N2CCN(C(=O)CCCn3c(=O)[nH]c4cc(Cl)ccc4c3=O)CC2)cc1`, 12.7% (inactive); that for `Cc1nnc(SCc2ccc(Cl)c(Cl)c2)s1`, 5.65% (inactive). As to `CCc1noc(C)c1C(=O)NNC(=O)c1ccc(Br)cc1`, the inhibition was 5.66% (inactive). Consider `CCOC(=O)/C(C#N)=C/c1ccc(OC)c(OC)c1`, for which the inhibition is 5.15% (inactive). With `N#C/C(=C\c1ccc2c(c1)OCCO2)C(=O)Nc1ccc(C(=O)O)cc1`, the inhibition is 8.32% (inactive). For `CCOC(=O)/C(C#N)=C\c1ccc(OC)c(OC)c1` the value was 8.76% (inactive); for `COc1cc(/C=C(\C#N)C(=O)Nc2ccccn2)ccc1O`, 14.9% (inactive); for `N#C/C(=C\c1cccc(O)c1)C(=O)Nc1ccc2c(c1)OCCO2`, 7.83% (inactive).

Regarding `COCCNC(=O)/C(C#N)=C/c1ccc2c(c1)OCO2`, the inhibition is 0.46% (inactive). Turning to `Cc1cc(C)c(OCCOCCN(C)C)c(Br)c1`, the inhibition is 12.7% (inactive).

`CC(C)(C)[C@@H]1C=C(C(N)=O)O[C@H](OCCCCO)C1`: the inhibition was 4.43% (inactive).

With `CN(C(=O)CN1C(=O)NC(C)(c2cccc(Br)c2)C1=O)C1CCCCC1` (stereo unspecified), the inhibition is 6.93% (inactive).

Take `COc1ccc2nc(SCCOC(=O)Nc3ccc(Cl)cc3)nc(C)c2c1`: the inhibition is 9.72% (inactive).

`CC1=C(C(=O)NC2CC(C)(C)Cc3c2cnn3-c2cccc(F)c2)OCCO1` (stereo unspecified): the inhibition was -2.86% (inactive).

With `CCC(C(=O)Nc1cc(C)nn1-c1nc(C)cc(C)n1)c1ccccc1` (stereo unspecified), the inhibition is 13.7% (inactive). For the molecule `COc1cccc(/C=C2/C(=O)NN(c3ccc(Br)cc3)C2=O)c1O`, the inhibition is 13.4% (inactive). Consider `O=C1NN(c2cccc(Br)c2)C(=O)/C1=C\c1ccc(O)cc1`, for which the inhibition was 14.5% (inactive). For `O=C1NN(c2ccccc2)C(=O)/C1=C\c1ccccc1` the value was 21.7% (inactive); for `O=C1NN(c2ccccc2)C(=O)C1=Cc1ccccc1`, 13.7% (inactive); for `CCC1CCCCN1C(=O)CCS(=O)(=O)c1ccc2c(c1)CCN2C(C)=O` (stereo unspecified), 8.33% (inactive).

On to `CCOc1ccc(N(CC(=O)Nc2ccccc2OC)S(C)(=O)=O)cc1`, for which the inhibition was 9.6% (inactive). For `C/C(=N\NC(=O)OC(C)(C)C)c1ccccc1Br` the value was -4.8% (inactive); for `CCCc1cc(=O)[nH]c(SCC(=O)N2CCCCCC2)n1`, 2.49% (inactive). The result for `COc1ccc(N2CCN(C(=O)CCS(=O)(=O)c3cccc4nsnc34)CC2)cc1` reads 28% (inactive).

In the case of `Cn1nnnc1SCC(=O)Nc1cc(S(=O)(=O)N2CCCC2)ccc1Cl`, the inhibition is 4.66% (inactive). For `CC(=C/c1ccccc1)/C=N/n1cnnc1` the value was -1.27% (inactive); for `CC(/C=N/n1c(-c2ccccc2)n[nH]c1=S)=C\c1ccco1`, 24.1% (inactive). The result for `CC(/C=N/n1cnnc1)=C\c1ccccc1` reads 3.71% (inactive).

In the case of `CC(=C/c1ccccc1)/C=N/n1c(C)n[nH]c1=S`, the inhibition is 15.2% (inactive). For `CC(=O)Nc1ccc(S(=O)(=O)NNC(=O)c2cccc([N+](=O)[O-])c2)cc1` the value was 5.98% (inactive). For `COc1ccccc1NC(=O)CCC(=O)c1ccc(-c2ccccc2)cc1` the value was -5.2% (inactive); for `CCc1ccc(NC(=O)C(=O)NCCOc2ccccc2Cl)cc1`, -2.71% (inactive); for `Cc1ccccc1C(=O)c1cccn1CC(=O)NC1CCCC(C)C1C` (stereo unspecified), -36.1% (inactive).

Consider `NC(=O)C1(N2CCCCC2)CCN(Cc2ccc(Br)cc2)CC1`, for which the inhibition is -3.42% (inactive).

In the case of `CC1CCCN(CCOCCOc2ccc(Br)cc2Cl)C1` (stereo unspecified), the inhibition is 30.6% (inactive).

On to `Clc1cc(Br)ccc1OCCN1CCOCC1`, for which the inhibition is 24.7% (inactive). The result for `Cc1ccc(OCCOCCN2CCCC2)c(Br)c1` reads 31.4% (inactive); that for `CC1CCN(CCOCCOc2ccc(Br)cc2Cl)CC1`, 5.16% (inactive). For `Cc1ccc(C(C)(C)C)c(OCCOCCN2CCCC2)c1` the value was 24.1% (inactive); for `CC(C)(C)c1ccccc1OCCOCCN1CCCCCC1`, -5.46% (inactive).

For `Cc1cc(C)c(OCCOCCN2CCN(C)CC2)c(Cl)c1`, the inhibition was 22.7% (inactive). The result for `Cc1cc(Cl)c(OCCOCCN2CCC(C)CC2)c(Br)c1` reads 21.9% (inactive).

The values above are taken from PubChem BioAssay AID624330 (Southern Research Specialized Biocontainment Screening …, 2012).
